Assay outcomes deposited in PubChem BioAssay by National Center for Advancing Translational Sciences (NCATS).
IL-1B inflam inh – inhibitors of inflammasome signaling (IL-1 beta secretion). THP-1 LPS/ATP IL-1B secretion, AlphaLISA, 16 h; hits give low values. activity change, % at 57.5 µM. 360,000 tested, 4.7% active; in the data active = activity change below about -50%; inconclusive = mostly about -30% to -49%
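Secreted IL-1B measured by AlphaLISA bead assay after 16 h compound exposure of THP-1 cells; compounds (final up to 57.5 uM) added 1 h before LPS (250 ng/mL) and ATP (1.25 mM) stimulation; lower signal means less secretion.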
DT40 TDP1 no CPT – qHTS for Inhibitors of human tyrosyl-DNA phosphodiesterase 1 (TDP1): qHTS in cells in absence of CPT. DT40 Tdp1-/- hTDP1 cells, no CPT, ATP luminescence, 48 h. Potency, µM (titrated, usually from 46.2 µM), for inactives: top-dose activity change, negative = growth inhibition, most hits filed as inhibitors. 420,000 tested, 15% active. AID 686978, 2013; also: potency is read from the fitted curve at half-maximal effect; nearly all actives have a fitted effect of over 55% in size
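Stably hTDP1-transfected Tdp1-null chicken DT40 cells were treated with library compounds minus camptothecin and grown for at least 48 hr at 37 °C, after which cellular ATP was quantified by luminescence.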
HT1080 IDH1KD tx – HT-1080 IDH1 knockdown cell toxicity (counter line); HT-1080 IDH1 knockdown viability, ATP luminescence, 48 h; Potency, µM (doses to about 46.1 µM), without a hit: at the top dose activity, negative = toxicity, usual class: cytotoxic; 360,000 tested, 2% active; AID 686971;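 also: potency is read from the fitted curve at half-maximal effect; 0% = DMSO wells and -100% = cell-free medium wells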
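Assay cells: HT-1080 with IDH1 knockdown, 750 per well, RPMI/5% FBS. Exposure: 48 h at 37 °C following 2 h pre-incubation. Read: CellTiter-Glo luminescence; fitted concentration-response, curve class assigned.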
TDP1 cell CPT – growth inhibition of DT40 Tdp1-/-;hTDP1 cells with camptothecin (screen for TDP1 inhibitors). chicken DT40 Tdp1-/-;hTDP1 cells + 20 nM CPT, ATP luminescence, 48 h. 420,000 tested, 12% active. AID 686979. Potency, µM (top dose mostly 46.2 µM), without a hit: top-dose activity change, negative = growth inhibition, most hits filed as inhibitors; also: potency is read from the fitted curve at half-maximal effect; nearly all actives have a fitted effect of over 55% in size
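Chicken DT40 Tdp1-/- cells stably complemented with human TDP1 were seeded at 400 cells/well in medium containing 20 nM camptothecin, exposed to pin-transferred compounds, and grown at 37 °C for at least 48 hr. Viability was read as ATP luminescence.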
HT1080NT lethal – kills 2HG-producing HT-1080-NT fibrosarcoma cells. HT-1080-NT fibrosarcoma viability, CellTiter-Glo ATP luminescence, 48 h. Potency, µM (series often up to 46.1 µM), without a hit: at the highest dose activity, negative = less viability, usual class: cytotoxic. 360,000 tested, 1.6% active. AID 686970;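 also: NT is the 2HG producing partner of a matched IDH1 knockdown line; potency is read from the fitted curve at half-maximal effect; 0% = DMSO-treated cells and -100% = media-only wells without cells; nearly all actives have a fitted effect of over 55% in size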
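Luminescent CellTiter-Glo readout after 48 hours of compound exposure at 37 degrees C defined viability of HT-1080-NT cells. Activity was normalized to DMSO wells and cell-free media wells; concentration-response curves were fitted and assigned curve classes.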
Starred values were filed as active, the others as inactive; ? = inconclusive; . = not tested or not shown. In the library only some 19% were active in any assay of this set; here they are far more common. Unless noted, calls follow the shape of the dose curve; as a rule, active = well fitted curve in the direction sought with a large enough effect; inconclusive = small, poorly fitted or top-dose-only effect, or another doubt; inactive = no such curve, though single readings can be large; an effect the other way counts as inactive or inconclusive. Unless noted, % is scaled to controls: 0 for no effect and ±100 for the full control effect.

SMILES	IL-1B inflam inh	DT40 TDP1 no CPT	HT1080 IDH1KD tx	TDP1 cell CPT	HT1080NT lethal
Cc1cc(C)c2nc(NNC(=O)c3ccc(S(=O)(=O)N4CCCC(C)C4)cc3)sc2c1 (stereo not drawn)	120	4.1µM*	?	2.9µM*	?
Cc1ccc(Sc2ccc(CO)cc2[N+](=O)[O-])cc1	0	?	?	13%	-24%
CCOC(=O)c1[nH]c2ccc(OC)cc2c1NC(=O)CN1CCc2ccccc2C1	?	16µM*	?	26µM*	?
CCC(C)(C)C1CCC2(CC1)NC(=O)N(CC(=O)N(C)Cc1ccc(OC(F)F)cc1)C2=O (stereo not drawn)	-4	7.3µM*	-20%	-97%	-13%
CC(NC(=O)c1ccco1)C(=O)O (stereo not drawn)	23	-14%	4%	5%	1%
COc1ccc(NS(=O)(=O)c2cccc(C(=O)O)c2)cc1	-28	-3%	-7%	3%	6%
CC(OC(=O)c1ccccc1NS(=O)(=O)c1cccc(N)c1)C(=O)N(C)Cc1ccccc1 (stereo not drawn)	-12	23µM*	3%	?	4%
CCn1c(SCC(=O)NC2=NCCS2)nnc1C(C)NC(=O)c1ccccc1Br (stereo not drawn)	-3	2%	4%	2%	15%
COC(=O)c1cn(-c2ccccc2)nc1-c1ccc(OC)c(OC)c1	11	?	4%	-2%	-1%
COC(=O)[C@@H]1C2CC3c4[nH]c5cc(OC)ccc5c4CCN3CC2C[C@H](OC(=O)c2cc(OC)c(OC)c(OC)c2)C1OC (stereo partly drawn)	.	?	.	23µM*	.
Cc1cc(OCC(=O)N2CCc3ccccc3C2)c2c(-c3ccccc3)cc(=O)oc2c1	-26	?	?	23µM*	?
CCn1nnc2cc(C(=O)Nc3cccc(Cl)c3)ccc21	.	-17%	.	6%	.
CCn1c(=N)n(CCO)c2ccccc21	43	-19%	15%	10%	17%
CCOc1ccc(NC(=O)C2=C(C)C(=O)OC23CCC(C)CC3)cc1 (stereo not drawn)	-18	16µM*	-9%	?	2%
Nc1c(C(=O)Nc2ccc(C(=O)O)cc2)sc2nc3c(cc12)CCCC3	.	?	.	-4%	.
CCNc1nc2c(c(=O)n(C)c(=O)n2C)n1Cc1ccc(Cl)cc1	17	6.5µM*	-11%	3.7µM*	0%
Cc1cc(C(=O)Nc2ccc(Cl)cc2)c(C)n1Cc1cccs1	.	8.2µM*	?	?	-30%
Cn1c(=O)[nH]c(=O)c2c1nc(NN)n2CCOc1ccccc1	-18	?	-10%	-16%	-14%
O=[N+]([O-])c1cccc(S(=O)(=O)NCc2ccncc2)c1	57	2.3µM*	-14%	2.3µM*	?
CCCNC(=O)c1cc(C2CCCN(C(=O)c3ccc(OC)cc3)C2)on1 (stereo not drawn)	-7	-27%	5%	-8%	15%
CCOc1ccc(C(=O)Nc2cc(-c3nc4ccccc4o3)ccc2C)cc1Cl	.	-6%	.	-12%	.
O=C(COC(=O)CNC(=O)c1ccccc1)Nc1nc(-c2ccccc2)cs1	3	-18%	0%	-1%	-2%
CCOC(=O)c1ccc2c(c1)nc(SCC(=O)N1CCOCC1)n2CC	-11	-20%	6%	12%	13%
NC(CS(=O)O)C(=O)O (stereo not drawn)	14	0%	0%	18%	28%
COc1cc(C2NC(=O)NC(c3ccccc3)=C2C(C)=O)c(Cl)cc1OCC(=O)O (stereo not drawn)	21	-12%	15%	13%	17%
CCN(CC)C(=O)CCCOc1ccc(Cl)cc1Cl	-28	?	1%	?	1%
CC(=O)c1sc(NC(=O)c2cc3c(C)nn(-c4ccccc4)c3s2)nc1C	-16	-5%	4%	-10%	5%
